Test results published in PubChem BioAssay (Tox21).
Inconclusive results are not listed. Where a call stands in place of a potency, no number is given. Calls of active or inactive are those of the source. Unless noted, calls follow the shape of the dose curve; as a rule, active = well fitted curve in the direction sought with a large enough effect in the repeat runs; inconclusive = weak or mixed curves; inactive = no such curve, though single readings can be large; an effect the other way counts as inactive or inconclusive.

Legend:
[1] = qHTS assay to identify small molecule antagonists of the glucocorticoid receptor (GR) signaling pathway - cell viability counter screen (AID 720693); also: nearly all actives have a fitted effect of over 55% in size
[2] = qHTS assay for identifying genotoxic compounds that show differential cytotoxicity against isogenic chicken DT40 cell lines with known DNA damage response pathways - Rev3 mutant cell line (AID 743014); also: nearly all actives have a fitted effect of over 55% in size
[3] = qHTS assay for identifying genotoxic compounds that show differential cytotoxicity against isogenic chicken DT40 cell lines with known DNA damage response pathways - Rad54/Ku70 mutant cell line (AID 743015); also: nearly all actives have a fitted effect of over 60% in size
[4] = qHTS assay to identify small molecule antagonists of the androgen receptor (AR) signaling pathway - cell viability counter screen (AID 743033; also: nearly all actives have a fitted effect of over 45% in size)
[5] = qHTS assay to identify small molecule antagonists of the androgen receptor (AR) signaling pathway using the MDA cell line - cell viability counter screen (AID 743041; also: nearly all actives have a fitted effect of over 45% in size)
In short: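 Viability counter screen run alongside the AR antagonist reporter: cells seeded 5 h before compound, R1881 added, 16 h incubation at 37C without CO2, fluorescent CellTiter-Fluor signal quantified.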

[6] = qHTS assay to identify small molecule antagonists of the thyroid receptor (TR) signaling pathway - cell viability counter screen (AID 743064); also: nearly all actives have a fitted effect of over 50% in size
In short: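 Same-well viability check: GH3.TRE-Luc cells stimulated with 1 nM T3 alongside test compound for 23.5 h, followed by CellTiter-Fluor fluorescence.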

[7] = qHTS assay to identify small molecule antagonists of the thyroid receptor (TR) signaling pathway (AID 743065); also: series mostly up to about 70 µM; nearly all actives have a fitted effect of over 55% in size
In short: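 GH3.TRE-Luc rat pituitary cells carrying two TR response elements driving luciferase were plated for 4 h, given compound plus 1 nM T3 (final), and incubated 23.5 h at 37 C. ONE-Glo luminescence measured reporter inhibition; CellTiter-Fluor fluorescence tracked cytotoxicity.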

[8] = tested on: thyroid hormone receptor (rat, GH3 cells); assay: qHTS assay to identify small molecule agonists of the thyroid receptor (TR) signaling pathway (AID 743066; calls by dose curve)
[9] = target: Estrogen receptor (Homo sapiens) (UniProt P03372); assay: qHTS assay to identify small molecule antagonists of the estrogen receptor alpha (ER-alpha) signaling pathway (AID 743069; active = well fitted curve in the direction sought with a large enough effect in the signal ratio in the repeat runs, not every such curve was filed as active; the % refers to the signal ratio)
In short: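 Estradiol-stimulated ER-alpha-UAS-bla HEK293 cells, 18 hr compound exposure at 37C. LiveBLAzer B/G substrate, 2 hr RT, fluorescence read.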

[10] = qHTS assay to identify small molecule antagonists of the estrogen receptor alpha (ER-alpha) signaling pathway - cell viability counter screen (AID 743074; calls by dose curve;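 also: HEK293 cells carrying ER-alpha-UAS-bla reporter stimulated with 17beta-estradiol; nearly all actives have a fitted effect of over 45% in size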)
[11] = target: Estrogen receptor (Homo sapiens) (UniProt P03372); assay: qHTS assay to identify small molecule agonists of the estrogen receptor alpha (ER-alpha) signaling pathway (AID 743075; calls by dose curve;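 also: HEK293 GripTite cells with ER-alpha and UAS-driven beta-lactamase reporter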)
[12] = target: Estrogen receptor (Homo sapiens) (UniProt P03372); assay: qHTS assay to identify small molecule agonists of the estrogen receptor alpha (ER-alpha) signaling pathway using the BG1 cell line (AID 743079); also: nearly all actives have a fitted effect of over 20% in size; also: potency is read from the fitted curve at half-maximal effect
[13] = qHTS assay to identify small molecule antagonists of the estrogen receptor alpha (ER-alpha) signaling pathway using the BG1 cell line (AID 743080; calls by dose curve;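 also: BG1 cells stimulated with 17beta-estradiol alongside compound; series mostly up to about 70 µM; nearly all actives have a fitted effect of over 25% in size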)
In short: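 Luminescence from a 4×ERE-luciferase reporter in BG1-Luc-4E2 cells served as read-out. Cells, pre-cultured 5 days in stripped-serum phenol-red-free medium, were exposed to compound with 17beta-estradiol co-stimulation for 21.5 h at 37 C.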

[14] = qHTS assay to identify small molecule antagonists of the estrogen receptor alpha (ER-alpha) signaling pathway using the BG1 cell line - cell viability counter screen (AID 743081);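 also: compound given together with 17beta-estradiol as the ER stimulus; series mostly up to about 70 µM; nearly all actives have a fitted effect of over 45% in size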
Aromatase (Homo sapiens) = Aromatase (Homo sapiens) (UniProt P11511); assay: qHTS assay to identify aromatase inhibitors (AID 743083); also: series mostly up to about 70 µM; nearly all actives have a fitted effect of over 55% in size
[15] = target: Androgen receptor (Homo sapiens) (UniProt P10275); assay: qHTS assay to identify small molecule antagonists of the androgen receptor (AR) signaling pathway (AID 743035; active = well fitted inhibition curve with a large enough effect in the signal ratio in the repeat runs, not every such curve was filed as active; the % refers to the signal ratio)
In short: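 HEK293 cells stably carrying UAS-beta-lactamase reporter, 2,000/well, given compounds plus R1881 agonist and incubated 16 h at 37C. LiveBLAzer B/G FRET substrate then added for 2 h at room temperature before fluorescence reading.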

[16] = target: Androgen receptor (Homo sapiens) (UniProt P10275); assay: qHTS assay to identify small molecule agonists of the androgen receptor (AR) signaling pathway (AID 743036; active = well fitted activation curve with a large enough effect in the signal ratio in the repeat runs, with a control signal flat, not every such curve was filed as active; the % refers to the signal ratio)
In short: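 Agonist activity was scored by beta-lactamase reporter fluorescence in stably transfected HEK293 cells exposed to compounds for 16 h at 37C and 5% CO2. Substrate loading took 2 h at room temperature.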

[17] = target: Androgen receptor (Homo sapiens) (UniProt P10275); assay: qHTS assay to identify small molecule agonists of the androgen receptor (AR) signaling pathway using the MDA cell line (AID 743040; also: nearly all actives have a fitted effect of over 20% in size)
In short: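 Luminescence from ONE-Glo, read after 30 min at room temperature, reflects MMTV-driven luciferase in MDA-kb2 cells (AR- and GR-responsive). Treatment lasted 16 h at 37C, 0% CO2.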

[18] = target: Androgen receptor (Homo sapiens) (UniProt P10275); assay: qHTS assay to identify small molecule antagonists of the androgen receptor (AR) signaling pathway using the MDA cell line (AID 743042; also: nearly all actives have a fitted effect of over 55% in size)
In short: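 MDA-kb2 cells (human breast carcinoma, stably carrying an MMTV-luciferase reporter responsive to AR and GR) were plated at 3,000 cells/well and preincubated 5 hr at 37C, then given compound plus R1881 agonist for 16 h. ONE-Glo luminescence was read.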

[19] = qHTS assay for identifying genotoxic compounds that show differential cytotoxicity against isogenic chicken DT40 cell lines with known DNA damage response pathways - wild type cell line (AID 743012); also: nearly all actives have a fitted effect of over 60% in size; also: potency is read from the fitted curve at half-maximal effect
In short: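 Wild-type DT40 cells (300/well) exposed to compounds for 40 hours at 37 C/5% CO2. Viability read by CellTiter-Glo luminescence after 30 min at room temperature.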

Chain of Aromatase (Homo sapiens) (P11511 whole entry, looked up): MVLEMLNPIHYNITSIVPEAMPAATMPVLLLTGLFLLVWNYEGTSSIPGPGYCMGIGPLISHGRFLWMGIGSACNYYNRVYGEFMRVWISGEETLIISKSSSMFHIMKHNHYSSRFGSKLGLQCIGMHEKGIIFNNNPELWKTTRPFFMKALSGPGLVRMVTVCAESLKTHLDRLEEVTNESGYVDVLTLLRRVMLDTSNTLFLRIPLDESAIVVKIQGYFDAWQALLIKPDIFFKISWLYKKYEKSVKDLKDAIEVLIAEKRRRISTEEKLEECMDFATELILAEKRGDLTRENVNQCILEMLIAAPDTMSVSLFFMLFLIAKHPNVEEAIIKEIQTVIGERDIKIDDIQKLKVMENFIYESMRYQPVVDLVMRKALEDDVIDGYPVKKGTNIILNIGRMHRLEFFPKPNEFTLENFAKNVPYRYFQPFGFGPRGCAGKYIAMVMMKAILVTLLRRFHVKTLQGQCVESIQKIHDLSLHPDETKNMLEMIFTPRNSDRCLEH
Chain of Estrogen receptor (Homo sapiens) (P03372 whole entry, looked up): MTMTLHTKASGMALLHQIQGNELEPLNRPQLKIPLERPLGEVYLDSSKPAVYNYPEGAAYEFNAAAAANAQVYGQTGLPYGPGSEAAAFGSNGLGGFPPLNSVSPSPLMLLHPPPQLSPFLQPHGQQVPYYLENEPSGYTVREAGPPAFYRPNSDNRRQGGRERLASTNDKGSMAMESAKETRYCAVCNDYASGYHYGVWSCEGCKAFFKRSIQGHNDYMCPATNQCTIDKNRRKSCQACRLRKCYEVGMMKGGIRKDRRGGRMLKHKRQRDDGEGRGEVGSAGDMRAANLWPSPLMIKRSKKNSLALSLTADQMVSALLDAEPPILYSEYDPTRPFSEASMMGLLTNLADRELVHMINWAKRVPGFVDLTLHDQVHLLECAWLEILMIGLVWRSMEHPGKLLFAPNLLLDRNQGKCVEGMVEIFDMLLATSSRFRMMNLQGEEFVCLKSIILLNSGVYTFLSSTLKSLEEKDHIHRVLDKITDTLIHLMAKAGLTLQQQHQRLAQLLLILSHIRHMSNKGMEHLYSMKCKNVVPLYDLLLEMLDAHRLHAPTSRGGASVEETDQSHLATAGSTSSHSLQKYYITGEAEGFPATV
Chain of Androgen receptor (Homo sapiens) (P10275 whole entry, looked up): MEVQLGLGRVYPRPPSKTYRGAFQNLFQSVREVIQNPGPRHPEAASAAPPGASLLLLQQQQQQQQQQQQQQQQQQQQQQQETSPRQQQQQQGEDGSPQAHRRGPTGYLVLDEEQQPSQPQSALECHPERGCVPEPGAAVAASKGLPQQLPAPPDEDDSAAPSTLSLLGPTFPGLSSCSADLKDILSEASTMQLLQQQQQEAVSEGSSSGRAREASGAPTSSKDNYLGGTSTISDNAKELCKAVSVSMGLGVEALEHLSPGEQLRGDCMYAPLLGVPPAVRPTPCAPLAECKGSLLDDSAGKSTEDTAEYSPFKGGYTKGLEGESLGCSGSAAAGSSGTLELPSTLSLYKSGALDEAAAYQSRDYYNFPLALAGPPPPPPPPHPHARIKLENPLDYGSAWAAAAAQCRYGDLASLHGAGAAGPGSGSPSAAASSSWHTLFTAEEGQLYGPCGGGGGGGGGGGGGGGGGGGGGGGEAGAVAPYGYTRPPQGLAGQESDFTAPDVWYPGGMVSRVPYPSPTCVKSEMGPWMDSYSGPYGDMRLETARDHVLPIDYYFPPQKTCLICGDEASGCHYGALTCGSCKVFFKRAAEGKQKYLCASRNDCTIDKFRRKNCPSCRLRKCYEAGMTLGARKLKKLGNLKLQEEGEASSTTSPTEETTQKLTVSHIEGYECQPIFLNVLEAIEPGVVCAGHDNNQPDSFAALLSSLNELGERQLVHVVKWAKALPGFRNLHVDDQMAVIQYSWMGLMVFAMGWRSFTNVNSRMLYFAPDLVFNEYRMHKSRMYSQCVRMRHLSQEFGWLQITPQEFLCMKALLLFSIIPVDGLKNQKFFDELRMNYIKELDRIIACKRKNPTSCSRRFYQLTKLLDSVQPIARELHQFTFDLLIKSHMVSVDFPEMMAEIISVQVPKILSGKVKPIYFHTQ

Row | SMILES | outcome [1] | Potency [2] | Potency [3] | Potency [4] | Potency [5] | Potency [6] | Potency [7] | outcome [8] | outcome [9] | outcome [10] | Potency [11] | Potency [12] | outcome [13] | Potency [14] | Potency (Aromatase (Homo sapiens)) | outcome [15] | outcome [16] | Potency [17] | Potency [18] | Potency [19]
1 | NS(=O)(=O)c1cc(C(=O)O)cc(N2CCCC2)c1Oc1ccccc1 | inactive | inactive | inactive | inactive | inactive | inactive | inactive | inactive | inactive | inactive | inactive | inactive | inactive | inactive | inactive | – | – | – | – | –
2 | CC(C)NC(=O)NC(C)C | inactive | inactive | inactive | inactive | inactive | – | inactive | inactive | inactive | inactive | inactive | inactive | – | inactive | inactive | inactive | inactive | inactive | inactive | –
3 | COc1cc(C(=O)N2CCCCCCC2)cc(OC)c1OC | inactive | – | – | inactive | inactive | – | inactive | inactive | inactive | inactive | inactive | inactive | inactive | inactive | inactive | – | – | – | – | 21.1 µM (active)
4 | CCCCCCCCCCCCCCCCC | inactive | – | inactive | inactive | inactive | – | inactive | inactive | inactive | inactive | inactive | 61.1 µM (active) | inactive | inactive | inactive | – | – | – | – | inactive
5 | CC(C(=O)O)c1ccc(CC2CCCC2=O)cc1 (centres undefined) | inactive | – | inactive | inactive | inactive | – | inactive | inactive | inactive | inactive | inactive | inactive | inactive | inactive | inactive | – | – | – | – | inactive
6 | Nc1ccccc1S(=O)(=O)O | inactive | – | inactive | inactive | inactive | – | inactive | inactive | – | inactive | – | – | – | inactive | inactive | – | – | – | – | inactive
7 | O=C1NC(=O)[C@@]2(CCOc3ccc(F)cc32)N1 | inactive | – | inactive | inactive | inactive | – | – | – | inactive | inactive | inactive | inactive | – | inactive | inactive | – | – | – | – | inactive
8 | CCCCCCOC(=O)CCCCC(=O)OCCCCCC | inactive | – | inactive | inactive | inactive | – | inactive | inactive | inactive | inactive | inactive | inactive | – | inactive | inactive | – | – | – | – | inactive
9 | NC(=O)c1cn(Cc2c(F)cccc2F)nn1 | inactive | inactive | inactive | inactive | inactive | inactive | inactive | inactive | – | inactive | – | – | – | inactive | – | – | – | – | – | –
10 | CCOC(C)(C)C | inactive | inactive | inactive | inactive | inactive | inactive | inactive | inactive | inactive | inactive | inactive | inactive | inactive | inactive | inactive | – | – | – | – | –
11 | COCCCOCCCOC | inactive | inactive | inactive | inactive | inactive | inactive | inactive | inactive | inactive | inactive | inactive | inactive | inactive | inactive | inactive | – | – | – | – | –
12 | C1CN(CCOCCN2CCOCC2)CCO1 | inactive | inactive | inactive | inactive | inactive | inactive | inactive | inactive | inactive | inactive | inactive | inactive | inactive | inactive | inactive | – | – | – | – | –
13 | CCOC(=O)[C@H](CCc1ccccc1)N[C@@H](C)C(=O)N1[C@H](C(=O)O)C[C@@H]2CCC[C@@H]21 | inactive | – | inactive | inactive | inactive | – | inactive | inactive | inactive | inactive | inactive | inactive | inactive | inactive | inactive | – | – | – | – | inactive
14 | CN(C)CCCNCCCN(C)C | inactive | – | inactive | inactive | inactive | – | inactive | inactive | inactive | inactive | inactive | inactive | inactive | inactive | inactive | – | – | – | – | inactive
15 | C=C1CC[C@H]2C[C@@H]1C2(C)C | inactive | – | – | inactive | inactive | inactive | inactive | inactive | inactive | inactive | inactive | inactive | – | inactive | inactive | – | – | – | – | inactive
16 | COc1c(N2C[C@@H]3CCCN[C@@H]3C2)c(F)cc2c(=O)c(C(=O)O)cn(C3CC3)c12 | inactive | – | inactive | inactive | inactive | – | – | – | inactive | inactive | inactive | inactive | inactive | inactive | inactive | – | – | – | – | inactive
17 | C[N+](C)(C)CC(O)CC(=O)[O-] (centres undefined) | inactive | – | inactive | – | inactive | inactive | inactive | inactive | – | inactive | – | – | – | inactive | inactive | – | – | – | – | inactive
18 | CN1CCCC1 | inactive | inactive | inactive | inactive | inactive | inactive | inactive | inactive | inactive | – | inactive | inactive | inactive | inactive | inactive | – | – | – | – | –
